Our source for the z-score values is PubChem BioAssay.

The nature of this assay: calcein-AM signal in unstimulated myeloma cells – cell-based, calcein-AM fluorescence, 48 h, PK04 Diversity Set, profiling panel (AID 1166).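 Also: cells grown under basal conditions without added stimulus; test concentration not given here.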 The following applies: RPMI8226 myeloma viability, higher = more signal.
With `CC1CC/C=C\[C@H]2OC34C=CCN(C(C)C)C(=O)[C@H]3N(CCO)C(=O)[C@@H]4C2C(=O)O1` (some centres undefined), the z-score was -1.11.

`C=C(/C(=C/C[C@H](OC(=O)c1ccncc1)c1ccc(CO)o1)c1cnc2ccccc2c1)C(C)C`: the z-score was -1.25.

For the compound `Cc1ccc(F)cc1S(=O)(=O)N[C@@H]1CCN(Cc2ccc(Br)cc2)C1`, the z-score is -1.29.

For `CN1C2C=C(CCCO)C(C3C(=O)N(C(N)=O)C(=O)C32)C1C1CC1` (centres undefined), the z-score is -0.952.

For the compound `Cc1ccc(S[C@]2(C(=O)O)CC(=O)N(C3CCCCC3)[C@@H]2c2ccc(CO)cc2I)cc1`, the z-score is -2.13.

With `COCCOC(=O)N1C(=O)[C@@]2(c3cc(C#CC4(O)CCCCCC4)ccc31)[C@H](C(=O)N1CCc3cc(OC)c(OC)cc3C1)[C@H]1C(=O)O[C@H](c3ccccc3)[C@H](c3ccccc3)N1[C@@H]2c1ccc(OCCO)cc1`, the z-score is -0.468.

With `COC(=O)[C@@]1(Cc2ccc(OC)cc2)[C@H]2c3cc(C(=O)N4CCCC4)n(CCc4c[nH]c5ccc(O)cc45)c3C[C@H]2CN1C(=O)c1ccccc1`, the z-score was 0.305.

For `CN(C)C(=O)[C@]1(CCC(=O)OC(C)(C)C)N=C(c2ccc(OCCCO)cc2)O[C@@H]1c1ccccc1CN=[N+]=[N-]`, the z-score is 0.259.

Consider `CCOC(=O)C1=CC[C@@H](c2ccccc2)N(S(=O)(=O)c2ccc(C)cc2)[C@H]1c1ccccc1`, for which the z-score was 0.229.

As to `NC(=O)[C@H]1[C@@H]2C(=O)O[C@@H](c3ccccc3)[C@@H](c3ccccc3)N2[C@@H](c2ccc(OCCO)cc2)[C@]12C(=O)Nc1ccc(C#CCCO)cc12`, the z-score is 0.167.

As for `CCCCCCCCCC(O)C1C=CC2C(=O)N(c3ccccc3)C(=O)C2N1Nc1cc(OC)c(OC)c(OC)c1` (centres undefined), the z-score was -4.07.

On to `COc1cc(OC)c(C(O)C2C=CC3C(=O)N(Cc4ccccc4)C(=O)C3N2n2cnnc2)cc1Br` (centres undefined), for which the z-score was -0.0145.

`O=C1O[C@@H](c2ccccc2)[C@@H](c2ccccc2)N2[C@@H](c3ccc(OCCO)cc3)[C@]3(C(=O)Nc4ccc(C#CC5=CCCCC5)cc43)[C@@H](C(=O)NC[C@H](O)c3ccccc3)[C@H]12`: the z-score was -2.81.

On to `CC(C)[Si](C#CCCCC#N)(O[C@H](c1ccccc1)c1cn(Cc2ccccc2)nn1)C(C)C`, for which the z-score was -0.34.

As to `CC1=C2[C@@H](CCc3ccccc3)OB(O)C[C@@H]2[C@@H]2C(=O)N(C)C(=O)[C@@H]2C1`, the z-score is 0.339.

For `COc1ccc([Si](C)(C)[C@H]2[C@H](CC(=O)N(CCO)Cc3ccccc3)O[C@@]3(C(=O)N(C)c4c(Br)cc(C)cc43)[C@@H]2C)cc1`, the z-score is -4.66.

As for `C=CC[C@@]1(C(=O)NCCCOC)N=C(c2ccc(OCCCO)cc2)O[C@@H]1c1ccccc1N=[N+]=[N-]`, the z-score was 0.241.

For the compound `COC(=O)C(CC#Cc1ccc2c(c1)[C@]1(C(=O)N2)[C@H](c2ccc(O)cc2)N2[C@H](c3ccccc3)[C@H](c3ccccc3)OC(=O)[C@H]2[C@@H]1C(=O)NC[C@H](O)c1ccccc1)C(=O)OC`, the z-score was -1.83.

Consider `COc1ccc([Si](C)(C)[C@H]2[C@H](CC(=O)N3Cc4ccccc4C[C@H]3CO)O[C@@]3(C(=O)N(Cc4ccc(N5CCOC5=O)cc4)c4ccccc43)[C@@H]2C)cc1`, for which the z-score is -4.23.

Regarding `COC(=O)c1c(CC[C@@H](CO)NC(=O)N[C@@H](C)Cn2cc(-c3ccccn3)nn2)oc(C(C)=O)c1C(=O)OC`, the z-score was -0.858.

With `COCC(=C=CC[C@H](O)c1ccc(OCCO)cc1)CCO`, the z-score was 0.231.

As for `N[C@@H](Cc1ccccc1)C(=O)NCc1cn(Cc2ccccc2)nn1`, the z-score is -1.11.

As to `CCOC(=O)C[C@H]1[C@H](OC(=O)Cc2ccc3c(c2)OCO3)[C@@H](NC(=O)c2ccc3ccccc3n2)c2cc(OCCCO)ccc2N1C(=O)c1ccccc1`, the z-score is -1.09.

Consider `CC(CO)N1C(=O)[C@]2(C)C3C(=O)OCCC/C=C\[C@H]3OC23C=CCN(c2ccc(Cl)cc2)C(=O)[C@@H]13` (some centres undefined), for which the z-score was 0.202.

In the case of `CC(=O)NCCCC[C@@H]1NC(=O)[C@@H]2C[C@H](C(=O)NCCCCCN)[C@H](c3ccc(O)cc3)N2C1=O`, the z-score was -0.131.

Regarding `COC(=O)[C@@]1(Cc2ccccc2)[C@H]2c3cc(C(=O)N(C)C)n(Cc4ccc(C)o4)c3C[C@H]2CN1C(=O)c1ccccc1`, the z-score is -3.69.

As for `CCCC[C@@H](O)C1=C(COc2ccccc2)C[C@H]2C(=O)N(Cc3ccccc3)C(=O)[C@H]2[C@H]1CO`, the z-score is 0.0172.

Regarding `COC(=O)C1(CC(C)C)C=C2C(=C(c3ccccc3)C(=O)C2C)CN1` (centres undefined), the z-score is -0.12.

For the compound `COc1ccc(CCNC(=O)[C@@]2(c3ccc([N+](=O)[O-])cc3)CC(=O)N(C3CCCCC3)[C@@H]2c2ccc(CO)cc2)cc1`, the z-score was 0.841.
